Pf growth 96h = P. falciparum growth inhibition at 96 hour, primary screen for plastid delayed-death inhibitors; AID 504834; actives 6.9% (n = 320,000); Potency, µM (titrated, usually from 28.7 µM), inactives show top-dose activity change, negative = inhibition, most hits filed as inhibitors; P. falciparum luciferase reporter growth, 96 h; further: potency means the concentration at half of the fitted maximal effect; on the % scale 0 is the no-effect control and ±100 the full control effect
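Two parasite generations (96 h, 37 C, 5% CO2) of compound exposure in infected erythrocytes (0.05% parasitemia, 2% hematocrit). Luciferase-reporter P. falciparum; decreased luminescence indicates inhibited growth, aimed at apicoplast-acting delayed death.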
CHX counter = affects cycloheximide protein synthesis inhibition readout, counter-screen; actives 12% (n = 300,000); max response, %; cell reporter, cycloheximide protein synthesis inhibition counterscreen; AID 2314; in the data active means max response mostly above about 13%, no sharp cut-off; inactive means mostly below about 14%; further: read at 38.3 µM for the half of the compounds with a filed dose; 0% is about no effect
Pf growth 48h = inhibits P. falciparum growth in the first generation, 48 h; actives 5.9% (n = 310,000); Potency, µM (top dose mostly 28.7 µM), inactives show at the highest dose activity change, negative = inhibition, usual class: inhibitors; AID 504832; P. falciparum luciferase growth in erythrocytes, 48 h; further: potency means the concentration at half of the fitted maximal effect; on the % scale 0 is the no-effect control and ±100 the full control effect
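Compounds are pin-transferred into medium, infected erythrocytes (2% hematocrit, 0.1% parasitemia final) are added, and plates sit one parasite generation at 37 C in 5% CO2. Detection reagent is then added and luminescence measured.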
NS1 inh = inhibitors of influenza NS1 protein function. actives 0.4% (n = 270,000). Potency, µM (top dose mostly 46.1 µM), without a hit: at the top dose activity, positive = more growth; calls by dose curve; further: potency means the concentration at half of the fitted maximal effect; actives are rising curves; nearly all actives have a fitted effect of over 50% in size
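Read-out: OD600 growth recovery of NS1-expressing budding yeast. Cells grown overnight at 30C in -URA glucose medium, washed, resuspended and diluted 1:100 in 2% galactose assay medium, pH 6.0. Same strain lacking NS1 served as positive control.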
SARS PLpro yeast = blocks SARS-CoV papain-like protease in a yeast assay | S. cerevisiae expressing SARS-CoV PLpro, growth rescue | Potency, µM (doses to about 32.9 µM), inactives show at the top dose activity, positive = growth rescue, hits mostly activators | actives 0.19% (n = 330,000); calls by dose curve; further: potency means the concentration at half of the fitted maximal effect; 0% is about no effect; nearly all actives have a fitted effect of over 55% in size
Shiga toxin inh = blocks Shiga toxin action in Vero cells | Vero cells, Shiga toxin protein synthesis inhibition reporter | inhibition, % at 38.7 µM | actives 9.2% (n = 290,000); in the data active means inhibition mostly above about 28%, no sharp cut-off; inactive means mostly below about 43%; further: 0% is about no effect
The depositor's hits bear a star; ? = inconclusive; . = not tested or not shown; + = active, no number; [ ] = dose if it differs, or a comment. Only some compounds are listed: those with a hit (about 21% of all), similar ones and a draw of the others. Unless noted, the call rests on the fitted dose curve; in most records, active means well fitted inhibition curve with a large enough effect; inconclusive means small, poorly fitted or top-dose-only effect, or another doubt; inactive means no such curve, though single readings can be large or run the other way.

SMILES	Pf growth 96h	CHX counter	Pf growth 48h	NS1 inh	SARS PLpro yeast	Shiga toxin inh
Brc1ccccc1C1CC(c2ccccc2)=Nc2ccccc2N1 (configuration not stated)	48.1%	96.7*	50.6%	-41.1%	-49.6%	90.5*
Cc1ccccc1C(C)NS(=O)(=O)c1ccc2c(c1)OCCO2 (configuration not stated)	.	.	.	.	-2.0%	.
O=C(NCc1ccccn1)/C(=N/O)c1ccccc1	?	36.5*	53.5%	-1.2%	-1.1%	30.7*
CC1CCC(NC(=O)CCNC(=O)c2ccc(Br)cc2)CC1 (configuration not stated)	98.3%	.	86.6%	.	2.3%	.
CCn1cc(C(=O)Nc2ccc(C(=O)N3CCCC3)cc2)c(=O)c2ccc(C)nc21	?	12.4	19.1%	5.2%	1.7%	19.8
Cn1c(C(=O)N2CCCC2)cc2c(=O)n(C)c3ccccc3c21	-21.3%	-3.8	.	-3.4%	11.9%	-9.8
CC(C)C(=O)N=c1sc2cc(F)cc(F)c2n1C	13.2%	-1.1	.	-6.3%	19.8%	9.2
N/C(Cc1nc(-c2ccc(F)cc2)cs1)=N\O	61.1%	22.0*	122.8%	2.7%	-0.9%	43.4*
O=C(O)COc1ccccc1/C=N/NC(=O)Cc1ccccc1	10.4µM*	8.3	-10.3%	?	-0.2%	.
CN(CCc1ccccc1)Cc1ccccc1[N+](=O)[O-]	58.7%	17.2*	.	4.3%	-1.5%	41.8
O=C(O)CCSc1nnc(SCC(=O)NCC(F)(F)F)s1	16.3%	-0.8	4.4%	7.1%	26.1%	-6.5
O=C(/C=C/c1ccco1)Nc1nnc(-c2ccco2)s1	17.3%	14.4*	38.5%	2.8%	-0.4%	48.0
COc1cc(OC)c2c(O)c3c(c(-c4c5c(c(O)c6c(OC)cc(OC)cc46)CO[C@@H](C)[C@H]5O)c2c1)[C@H](O)[C@H](C)OC3	50.1%	-0.2	-0.3%	1.2%	0.5%	-2.9
COc1cccc(Nc2nc(-c3sc(N)nc3C)cs2)c1	.	23.1*	?	-82.2%	-4.1%	+
CCN(Cc1ccc(Cl)s1)C(=O)c1cccc(OCc2c(C)noc2C)c1	.	.	.	.	-0.1%	.
COc1cccc(C2=CC(=O)C[C@H](c3ccc(Cl)cc3)C2)c1OC	-11.2%	.	?	.	2.6%	.
COc1ccc(CC(=O)N(C)C2CCCCC2)cc1S(=O)(=O)N1CCOCC1	-10.1%	-0.9	-23.5%	.	-0.6%	-1.2
O=C(CNC(=O)C12CC3CC(CC(C3)C1)C2)N1CCN(S(=O)(=O)c2cccs2)CC1	?	-2.7	?	1.4%	20.2%	-2.0
CCC(C)(C)NC(=O)C(c1cccc(OC)c1OC)N(Cc1ccc(OC)cc1)C(=O)CCC(=O)Nc1cc(C)on1 (configuration not stated)	9.0%	-1.9	8.28µM*	-6.7%	-1.0%	-5.1
O=CCCCC=O	12µM*	.	15.1µM*	.	.	.
Cc1cccc(NC(=S)Nc2ccccn2)c1	33.1%	32.6*	47.3%	-50.8%	0.4%	62.0*
CC1Cc2nc(SCC(=O)N3CCc4ccccc43)n(C)c(=O)c2S1 (configuration not stated)	?	-4.8	32.2%	-80.8%	-6.6%	11.8
CCOC(=O)c1sc(Nc2ccc(F)cc2)nc1C	70.4%	27.7*	35.9%	.	0.8%	79.6*
O=C(c1ccc2ncsc2c1)N1CCN(c2cccc(C(F)(F)F)c2)CC1	?	.	0.0%	.	-2.1%	.
O=c1c(=O)n(O)c2ccccc2n1O	?	1.3	17.3%	15.8%	-4.8%	-20.9
O=C(Nc1ccc(Cl)cn1)c1cccc2c(Br)cccc12	?	15.2	16.0%[0.00184 µM]	5.5%	0.0%	30.6
CN(C(=O)COC(=O)c1ccc2[nH]c3c(c2c1)CCCC3)C1CCS(=O)(=O)C1 (configuration not stated)	20.7%	-3.3	-1.1%	.	-0.9%	5.6
CCOC(=O)C1=CC[C@@H](c2ccccc2Cl)N(S(=O)(=O)c2ccc(C)cc2)[C@H]1C(=O)OCC	?	.	13.1µM*	.	-5.8%	.

High-throughput results from PubChem BioAssay.
